# Measurements from PubChem BioAssay (EPA / NIEHS).
# Activity calls are given as the source filed them. The calls were made as follows: active = hit-call score of the fitted dose curve at least 0.9, where 1 is the maximum; inactive = score below 0.9.
# Assay: CCTE_Simmons_MITO_max_resp_rate: CCTE's HepG2 Seahorse XF Respirometric Screening Assay at Maximal Respiratory State [uncoupled], Simmons Lab (AID 2284002)
# Conditions: actives raise or lower the signal
# Procedure: CCTE_Simmons_MITO is cell-based, respirometric assay using HepG2 cells and a Seahorse XF Analyzer to measure oxygen consumption rates over four temporal phases spanning a total of 72 minutes: pre-injection (pre-treatment), basal (following test compound injection), maximal (following FCCP uncoupler injection), and inhibited (following rotenone/antimycin A injection)CCTE_Simmons_MITO_max_resp_rate is one of 4 assay components calculated from the CCTE_Simmons_MITO assay. It is designed to make measurements of maximal respiration using a form of respirometric reporter, as detected with […] signals by Seahorse XF96 technology. Data from the assay component CCTE_Simmons_MITO_max_resp_rate was analyzed at the endpoint, CCTE_Simmons_MITO_max_resp_rate_OCR, with bidirectional fitting relative to DMSO as the negative control and baseline of activity. Using a type of respirometric reporter, measures of maximal respiration for gain or loss-of-signal activity can be used to understand cellular oxygen consumption as it relates to cellular respiration. To generalize the intended target to other relatable targets, this assay endpoint is annotated to the mitochondria intended target family, where the subfamily is respiration.
# Test chemicals were administered as a titrated series of 7 concentrations from 125 nM up to 100 uM [final] prior to kinetic endpoint detection at 6 minute intervals [3 min mix followed by 3 minutes measure] for 72 minutes. Three biological replicates of technical singles were run for every chemical concentration tested. Dimethylsulfoxide [DMSO] was used as the vehicle control. The electron transport chain inhibitor fenpyroximate was used as the positive control for decreased basal respiration and was administered as a titrated series of 6 concentrations from 250 nM up to 2.75 uM [final] with technical triplicates for the top concentration only. The uncoupler 2,4-dintirophenol was used as the positive control for increased basal respiration and was administered as a titrated series of 6 concentrations from 938 nM up to 40 uM [final] with technical triplicates for the top concentration only. A Seahorse XF Analzyer is required to measure the response.
Structure (SMILES),AC50,outcome
O=C(NO)C1(NS(=O)(=O)c2ccc(Oc3ccc(F)cc3)cc2)CCOCC1,31.2 µM (active),
CC(C)c1nnc2ccc(-c3ocnc3-c3cc(F)ccc3F)cn12,76.2 µM (active),
O=C1CN(N=Cc2ccc([N+](=O)[O-])o2)C(=O)N1,12.7 µM (active),
CCOc1ccc2[nH]cc(C(=O)NCc3ccccc3)c(=O)c2n1,,inactive
CCN(CC)C(=S)SSC(=S)N(CC)CC,,inactive
CCCCCCCC1CCC(=O)O1 (stereo unspecified),,inactive
NC(=O)NN=Cc1ccc([N+](=O)[O-])o1,,inactive
C=CCc1cc(S(=O)(=O)c2ccc(O)c(CC=C)c2)ccc1O,8.67 µM (active),
O=C(O)c1cccc(C[C@@H]2COc3ccc(OCc4nc5cc(F)ccc5s4)cc3[C@@H]2O)c1,25 µM (active),
Cc1nccn1-c1ccc(Sc2cccc(C3(C(N)=O)CCOCC3)c2)cc1,5.55 µM (active),
CCc1ccc(O)c(C(C)(C)C)c1,,inactive
